Results as given in PubChem BioAssay (EPA / NIEHS).
Active and inactive are the calls of the source. How the source made its calls: active means hit-call score of the fitted dose curve at least 0.9, where 1 is the maximum; inactive means score below 0.9.

Test: ATG_RORE_CIS: Attagene CIS-FACTORIAL HepG2 Assay for human RAR-related Orphan Receptor Element (RORE) (AID 2282959)
Details: HepG2 Attagene cis-factorial RORE reporter, mRNA; actives raise or lower the signal
Method: ATG_CIS is a cell-based, multiplexed-readout assay that uses HepG2, a human liver cell line, with measurements taken at 24 hours after chemical dosing in a 24-well plate.ATG_RORE_CIS is one of 52 assay component(s) measured or calculated from the ATG_CIS assay. It is designed to make measurements of mRNA induction, a form of inducible reporter, as detected with fluorescence intensity signals by Reverse transcription polymerase chain reaction (RT-PCR) and Capillary electrophoresis technology.Data from the assay component ATG_RORE_CIS was analyzed into 1 assay endpoint. This assay endpoint, ATG_RORE_CIS, was analyzed with bidirectional fitting relative to DMSO as the negative control and baseline of activity. Using a type of inducible reporter, measures of mRNA for gain or loss-of-signal activity can be used to understand the reporter gene at the transcription factor-level as they relate to the gene RORA and RORB and RORC. Furthermore, this assay endpoint can be referred to as a primary readout, because this assay has produced multiple assay endpoints where this one serves a reporter gene function. To generalize the intended target to other relatable targets, this assay endpoint is annotated to the nuclear receptor intended target family, where the subfamily is orphan.
Human liver HepG2 cells are transiently transfected with multiple reporter transcription units (MRTUs) in 6-well plates using FuGene 6 reagent (Roche; 3 ml FuGene/1 mg DNA). The MRTU constructs are regulated by a cis-regulating element (promoter). […] A major difference between the CIS and TRANS system is that in CIS activities of endogenous TFs are measured, whereas the TRANS assay evaluates changes in activities of exogenous, chimeric NR-Gal4 proteins. […] At the end of 24 hour incubation, total RNA was isolated using TriZol reagent (Invitrogen). The isolated RNA is then reverse-transcribed using oligo(dT) primer and Mo-MLV reverse transcriptase (Invitrogen) with DNAse I (Ambion) treatment for 30 min. The one-tenth of the produced cDNA was amplified by PCR using Taq DNA polymerase (Invitrogen) and two reporter sequence-specific primers. The PCR products were fluorescently labeled by primer extension with 6-arboxyfluorescein (6-FAM) 5'-labeled reporter sequence-specific primer (2 min at 95 C, 20 s at 68 C and 10 min at 72 C) and these products were digested with 5U of HpaI (New England Biolabs) for 2h at 37 C. The fragments were purified using Qiaquick PCR columns (Qiagen), analyzed on an ABI 3130xL genetic analyzer (Applied Biosystems) with peak positions identified by using a set of X-rhodamine (ROX)-labeled MapMarker1000 molecular weight standards (BioVentures). The raw capillary electrophoresis data was processed using Attagraph software (Attagene).

Row | Compound | outcome | AC50
1 | Cc1c(-c2cccnc2)c2ccccc2n1CCCCC(=O)O | inactive | 
2 | Nc1cccc(N)c1 | inactive | 
3 | CCCCCCCCCCCCc1ccccc1 | inactive | 
4 | C1N2CN3CN1CN(C2)C3 | inactive | 
5 | O=C1CCCCCN1 | inactive | 
6 | COc1ccc(-n2nc(C(F)F)cc2-c2ccc(S(C)=O)cc2)cc1 (stereo not given) | inactive | 
7 | Nc1ccc(Nc2ccccc2)cc1 | inactive | 
8 | O=C(NS(=O)(=O)/C=C/c1ccccc1)c1ccc(F)cc1Cl | inactive | 
9 | COc1ccc(/C=C/S(=O)(=O)NC(=O)c2ccc(C)cc2Cl)cc1 | inactive | 
10 | CCOc1cccc(-n2cc(C(=O)N3CCN(c4cc(C(=O)O)c5ccccc5c4)CC3)nc2-c2ccc(C)cc2)c1 |  | 26.1 µM (active)
11 | CCOC(=O)CC(CC(=O)OCC)(OC(C)=O)C(=O)OCC | inactive | 
12 | COc1cccc(-c2ccc(/C=C\CN3CCCCCC3)cc2Cl)c1 | inactive | 
13 | CC(C)(O)c1coc(S(=O)(=O)NC(=O)Nc2c3c(cc4c2CCC4)CCC3)c1 | inactive | 
14 | Cc1[nH]cnc1C[C@H]1CCc2c(C)c3ccccc3n2C1=O |  | 18.9 µM (active)
15 | CCc1cc(SCc2sc(-c3ccc(C(F)(F)F)cc3)nc2CN2CCN(c3ccc(OC)cc3)CC2)ccc1OCC(=O)O |  | 11 µM (active)
16 | CC(C)=CCCC(C)CCO (stereo not given) | inactive | 
17 | CC(C)CCO | inactive | 
18 | Cc1ccc(C)c(O)c1 | inactive | 
19 | CNS(=O)(=O)c1cc(C(=O)N2CCC(CCN3C4CCC3CC(n3c(C)nc5ccccc53)C4)(c3cccc(F)c3)CC2)c(Cl)cc1F (stereo not given) | inactive | 
20 | CC(C)=CCC/C(C)=C/CO | inactive | 

Row | Compound | outcome | AC50
21 | O=C(O)c1cc(N=Nc2ccc(S(=O)(=O)Nc3ccccn3)cc2)ccc1O | inactive | 
22 | CCCCCCCCCCCCCCCO | inactive | 
23 | Nc1nc2ncc(CNc3ccc(C(=O)N[C@@H](CCC(=O)O)C(=O)O)cc3)nc2c(=O)[nH]1 | inactive | 
24 | Cc1ccc(O)cc1 | inactive | 
25 | O=c1[nH]c2ccc(S(=O)CCN3CCC(Cc4ccc(F)cc4)CC3)cc2o1 (stereo not given) | inactive | 
26 | O=C(O)c1cccc(Oc2ccccc2)c1 | inactive | 
27 | CC1=CC(=O)CC(C)(C)C1 | inactive | 
28 | CCOCCOCCOCCO | inactive | 
29 | CNCc1ccc(NC(=O)c2c[nH]c3c2C(=O)CCC3)cc1 | inactive | 
30 | Fc1ccccc1[C@@H](F)COC1CCC(Nc2ncnc3[nH]ncc23)CC1 (stereo not given in full) |  | 26.1 µM (active)
31 | CCCCC(CC)COC(=O)c1ccc(C(=O)OCC(CC)CCCC)cc1 (stereo not given) | inactive | 
32 | O=C1OC(=O)C2C3C=CC(C3)C12 (stereo not given) | inactive | 
33 | CN(C)c1ccc(Cc2ccc(N(C)C)cc2)cc1 | inactive | 
34 | CCOC(=O)COc1ccc2c(c1)CC(NCC(O)c1cccc(Cl)c1)CC2 (stereo not given) | inactive | 
35 | Cc1ccc(N)cc1O | inactive | 
36 | COc1ccc2sc(C(=O)Nc3nnn[nH]3)c(OC(C)C)c2c1 |  | 149 µM (active)
37 | O=C(O)c1cccc(N(Cc2cccnc2)c2ccc(OC(F)F)c(OC(F)F)c2)c1 | inactive | 
38 | C=CCCCCCCCCC(=O)O | inactive | 
39 | COC(=O)c1c(Cl)c(Cl)c(C(=O)OC)c(Cl)c1Cl | inactive | 
40 | COCCOCCOCCOC | inactive | 
